Each structure is given as a SMILES string. Several values for one entry are separate records, joined by “and”; a condition that tells them apart may be missing. Identical values can stand only once. The panel holds about 83,000 compounds, 20% with a hit somewhere; the sample as a whole holds those more often.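 Single-dose data. Exposure time 48 hours. Values below 10 considered active.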 Activity calls are given as the source filed them.

The subject of one test is T-47D breast. Briefly: NCI-60 one-dose screen, 48 h (100 = growth as untreated, 0 = no growth, -100 = all killed). Particulars: 10 µM unless noted.
For the molecule `S=c1nc(CS)[nH]c2ccccc12`, the growth was 109% (inactive).
On the same count and under the same terms, the value for `O=C(CC1(O)C(=O)Nc2ccc(Br)cc21)c1ccc(Cl)cc1` (stereo not drawn) was 84.4% (inactive).
With `Clc1ccc(/C=N\N2CCCCCC2)cc1`, the growth is 108% (inactive) and 97.4% (inactive).
Consider `COc1ccc(Nc2ncnc3ccc(-c4cncc(NS(C)(=O)=O)c4)cc23)cc1Cl`, for which the growth is -13.6% (active).
In the case of `O=C(c1cccc(Br)c1)N1CCN(c2ccnc3cc(Cl)ccc23)CC1`, the growth is 44.4% (inactive).
Same read-out and setting: the value for `CCCn1nc(C(=O)N2CCCCC2)c2c1CCC(N1CCC(c3ccncc3)CC1)C2` (stereo not drawn) was 99.5% (inactive).
With `O=C(Nc1cc(C(F)(F)F)cc(C(F)(F)F)c1)c1cc(Cl)ccc1O`, the growth was -14% (active) and -1.66% (active).
The same measure, in the same setting: for `Cc1cnc(C(=O)NNc2nc3sc4c(c3c(=O)[nH]2)C(C)CCC4)cn1` (stereo not drawn) the value was 30.4% (inactive); for `CN1CCN(CCNC(=O)c2cccc(CN3c4cccc5c4C(=Cc4cccnc43)N(C)C5=O)c2)CC1`, 34.8% (inactive).
As to `CCNC(=O)Oc1ccc(/C(=C(/C)Cc2ccc(OC)cc2)c2ccc(OCCN(CC)CC)cc2)cc1`, the growth was 27.4% (inactive).
For the molecule `COc1c(NC=O)c2c(c([N+](=O)[O-])c1OC)C(=O)OC2`, the growth is 109% (inactive) and 93.1% (inactive).
Turning to `COc1cc(/C=C2\C(=O)N(CCCCn3c4ccccc4c(=O)c4ccccc43)c3ccccc32)cc(OC)c1O`, the growth is 66.1% (inactive).
For `Cc1c(O)c(O)cc2c3c(oc12)CC(c1ccc2c(c1)OCO2)CC3=O` (stereo not drawn), the growth is 67.4% (inactive).
On the same count and under the same terms, for `CC(=NCc1ccccc1)c1ccc(O)cc1O` the value was 92.2% (inactive); for `COc1ccc(CCNC(=O)COc2cc3c(Nc4ccc(F)c(Cl)c4)ncnc3cc2OC)cc1OC`, 70% (inactive); for `COc1cccc(NC(=O)c2sc3nc(C)c(C(O)c4ccccc4)cc3c2N)c1` (stereo not drawn), 35.3% (inactive).
On the same count and under the same terms, for `Cc1cc2nc(C(Cl)Cl)nc(-c3ccc(Cl)cc3)n2n1` the value was 27.4% (inactive); for `Nc1ccc(S(=O)(=O)c2ccc(N)cc2)cc1`, 104% (inactive) and 100% (inactive); for `CCCCCO/N=C\c1c2c(O)c3c(O)c(C)c4c(c3c1O)C(=O)C(C)(O/C=C\C(OC)C(C)C(OC(C)=O)C(C)C(O)C(C)C(O)C(C)/C=C\C=C(\C)C(=O)N2)O4` (stereo not drawn), 26.8% (inactive).
Consider `COc1ccc(-c2nc(Cl)c3c(C)nn(-c4ccc(F)cc4)c3n2)cc1`, for which the growth is 102% (inactive).
On the same count and under the same terms, the value for `COc1ccc(Oc2nc(Nc3ccc(N4CCOCC4)cc3)ncc2NC(=O)c2cccc(C(F)(F)F)c2)cc1` was 76.5% (inactive); that for `O=C1C=CC(=O)N1c1ccc2ccccc2c1` was 88.7% (inactive) and 88.6% (inactive); that for `CN(C)C1CCN(C(=O)c2ccc(NC(=O)Nc3ccc(-c4nc(N5CCOCC5)c5cccn5n4)cc3)cc2)CC1` was -36% (active).
Same read-out and setting: the value for `O=C(Cc1ccc(F)cc1)c1ccccc1` was 112% (inactive).
The same measure, in the same setting: the value for `Cc1ccc(C(=O)c2ccc(CC(=O)N=Nc3c(O)[nH]c4ccc(OC(F)(F)F)cc34)n2C)cc1` was 74.5% (inactive); that for `O=C(NNc1ccccc1)C1CCCN1` (stereo not drawn) was 55.6% (inactive); that for `O=C(/C=C/c1ccc(F)cc1)Nc1ncc(Cc2ccc(F)cc2)s1` was 28% (inactive).
Take `O=C1/C(=C/c2ccccc2[N+](=O)[O-])Cc2ccccc21`: the growth was 1.93% (active) and 64% (inactive).
For `CCCO/N=C/c1ccccn1`, the growth was 107% (inactive) and 93.9% (inactive).
On the same count and under the same terms, for `COc1cc2nc3cc([N+](=O)[O-])ccc3c(NCCNCC(C)(C)O)c2cc1OC` the value was -3.16% (active); for `Cc1ccc(-c2nc(SCC(=O)c3ccc(C#N)cc3)[nH]c(=O)c2C#N)cc1`, 100% (inactive); for `COc1ccc(/C=C/C(=O)c2cc3c(N)c(C(=O)Nc4ccccc4)sc3nc2C)cc1`, 46.7% (inactive).
`CC1(C)C(N)=Nc2cc(OCCCN3Cc4ccc(OCCc5cn(CC(=O)N6CCC(CCN7CCCC7)CC6)nn5)cc4C3)c(OCC3CC3)cc21`: the growth is 92.3% (inactive).
Same read-out and setting: the value for `CCCN1C(=O)/C(=c2\sc3n(c2=O)NC2C(N=3)N(CC)C(=O)N2CC)c2ccccc21` (stereo not drawn) was 26.2% (inactive); that for `c1cc(NCCCCN2CCOCC2)c2ccc3c(ccc4c(NCCN5CCOCC5)ccnc43)c2n1` was 94.9% (inactive).
In the case of `Clc1cccc(Nc2ncnc3ccc(-c4cncc(-n5cnnn5)c4)cc23)c1`, the growth is 44.8% (inactive).
`COc1ccc2c(c1)c(-c1nc(-c3c[nH]c4c(Cl)nccc34)cs1)cn2C`: the growth is -4.46% (active).
Turning to `C=CCOc1ccc(/C=C2\SC(=S)N(CCc3ccc(O)cc3)C2=O)cc1`, the growth was 82.8% (inactive).
On the same count and under the same terms, the value for `CCOc1ccc(C(=O)Cc2ccccc2)cc1` was 98% (inactive) and 100% (inactive).

The next test concerns BT-549 breast. Described as above. Particulars: 10 µM unless noted.
On to `S=c1nc(CS)[nH]c2ccccc12`, for which the growth is 101% (inactive).
Still for that read-out and setting: the value for `O=C(CC1(O)C(=O)Nc2ccc(Br)cc21)c1ccc(Cl)cc1` (stereo not drawn) was 99.9% (inactive).
Same read-out and setting: for `Clc1ccc(/C=N\N2CCCCCC2)cc1` the value was 105% (inactive) and 90.4% (inactive); for `COc1ccc(Nc2ncnc3ccc(-c4cncc(NS(C)(=O)=O)c4)cc23)cc1Cl`, 24.5% (inactive); for `O=C(c1cccc(Br)c1)N1CCN(c2ccnc3cc(Cl)ccc23)CC1`, 112% (inactive).
Still for that read-out and setting: for `CCCn1nc(C(=O)N2CCCCC2)c2c1CCC(N1CCC(c3ccncc3)CC1)C2` (stereo not drawn) the value was 79.5% (inactive); for `O=C(Nc1cc(C(F)(F)F)cc(C(F)(F)F)c1)c1cc(Cl)ccc1O`, -31.5% (active); for `Cc1cnc(C(=O)NNc2nc3sc4c(c3c(=O)[nH]2)C(C)CCC4)cn1` (stereo not drawn), 39.5% (inactive).
As to `CN1CCN(CCNC(=O)c2cccc(CN3c4cccc5c4C(=Cc4cccnc43)N(C)C5=O)c2)CC1`, the growth was 57.5% (inactive).
On to `CCNC(=O)Oc1ccc(/C(=C(/C)Cc2ccc(OC)cc2)c2ccc(OCCN(CC)CC)cc2)cc1`, for which the growth was 80.5% (inactive).
The same measure, in the same setting: for `COc1c(NC=O)c2c(c([N+](=O)[O-])c1OC)C(=O)OC2` the value was 94.4% (inactive); for `COc1cc(/C=C2\C(=O)N(CCCCn3c4ccccc4c(=O)c4ccccc43)c3ccccc32)cc(OC)c1O`, 51.1% (inactive).
Turning to `Cc1c(O)c(O)cc2c3c(oc12)CC(c1ccc2c(c1)OCO2)CC3=O` (stereo not drawn), the growth is 74.6% (inactive).
The same measure, in the same setting: the value for `CC(=NCc1ccccc1)c1ccc(O)cc1O` was 91.9% (inactive); that for `COc1ccc(CCNC(=O)COc2cc3c(Nc4ccc(F)c(Cl)c4)ncnc3cc2OC)cc1OC` was 99.5% (inactive).
On the same count and under the same terms, for `COc1cccc(NC(=O)c2sc3nc(C)c(C(O)c4ccccc4)cc3c2N)c1` (stereo not drawn) the value was 55.6% (inactive); for `Cc1cc2nc(C(Cl)Cl)nc(-c3ccc(Cl)cc3)n2n1`, 52.5% (inactive); for `Nc1ccc(S(=O)(=O)c2ccc(N)cc2)cc1`, 104% (inactive) and 110% (inactive).
As to `CCCCCO/N=C\c1c2c(O)c3c(O)c(C)c4c(c3c1O)C(=O)C(C)(O/C=C\C(OC)C(C)C(OC(C)=O)C(C)C(O)C(C)C(O)C(C)/C=C\C=C(\C)C(=O)N2)O4` (stereo not drawn), the growth is 33.1% (inactive).
For the molecule `COc1ccc(-c2nc(Cl)c3c(C)nn(-c4ccc(F)cc4)c3n2)cc1`, the growth was 123% (inactive).
Consider `COc1ccc(Oc2nc(Nc3ccc(N4CCOCC4)cc3)ncc2NC(=O)c2cccc(C(F)(F)F)c2)cc1`, for which the growth is 96.9% (inactive).
`O=C1C=CC(=O)N1c1ccc2ccccc2c1`: the growth was 114% (inactive) and 103% (inactive).
The same measure, in the same setting: for `CN(C)C1CCN(C(=O)c2ccc(NC(=O)Nc3ccc(-c4nc(N5CCOCC5)c5cccn5n4)cc3)cc2)CC1` the value was -7.28% (active).
Same read-out and setting: the value for `O=C(Cc1ccc(F)cc1)c1ccccc1` was 97.2% (inactive); that for `Cc1ccc(C(=O)c2ccc(CC(=O)N=Nc3c(O)[nH]c4ccc(OC(F)(F)F)cc34)n2C)cc1` was 95.3% (inactive).
Same read-out and setting: for `O=C(NNc1ccccc1)C1CCCN1` (stereo not drawn) the value was 104% (inactive); for `O=C(/C=C/c1ccc(F)cc1)Nc1ncc(Cc2ccc(F)cc2)s1`, 67.3% (inactive).
On to `O=C1/C(=C/c2ccccc2[N+](=O)[O-])Cc2ccccc21`, for which the growth is 19.4% (inactive) and 27.3% (inactive).
As to `CCCO/N=C/c1ccccn1`, the growth is 90.8% (inactive).
As to `COc1cc2nc3cc([N+](=O)[O-])ccc3c(NCCNCC(C)(C)O)c2cc1OC`, the growth is -75.6% (active).
Regarding `Cc1ccc(-c2nc(SCC(=O)c3ccc(C#N)cc3)[nH]c(=O)c2C#N)cc1`, the growth is 101% (inactive).
On the same count and under the same terms, the value for `COc1ccc(/C=C/C(=O)c2cc3c(N)c(C(=O)Nc4ccccc4)sc3nc2C)cc1` was 2.86% (active).
Same read-out and setting: the value for `CC1(C)C(N)=Nc2cc(OCCCN3Cc4ccc(OCCc5cn(CC(=O)N6CCC(CCN7CCCC7)CC6)nn5)cc4C3)c(OCC3CC3)cc21` was 100% (inactive).
As for `CCCN1C(=O)/C(=c2\sc3n(c2=O)NC2C(N=3)N(CC)C(=O)N2CC)c2ccccc21` (stereo not drawn), the growth is 62.8% (inactive).
The same measure, in the same setting: for `c1cc(NCCCCN2CCOCC2)c2ccc3c(ccc4c(NCCN5CCOCC5)ccnc43)c2n1` the value was 103% (inactive).
On to `Clc1cccc(Nc2ncnc3ccc(-c4cncc(-n5cnnn5)c4)cc23)c1`, for which the growth was 44.9% (inactive).
Still for that read-out and setting: the value for `COc1ccc2c(c1)c(-c1nc(-c3c[nH]c4c(Cl)nccc34)cs1)cn2C` was 98.8% (inactive); that for `C=CCOc1ccc(/C=C2\SC(=S)N(CCc3ccc(O)cc3)C2=O)cc1` was 93.6% (inactive); that for `CCOc1ccc(C(=O)Cc2ccccc2)cc1` was 113% (inactive) and 116% (inactive).
